# Assay results as given in PubChem BioAssay.
# Several values for one entry are separate records, joined by “and”; a condition that tells them apart may be missing. Identical values can stand only once. Inconclusive results are not listed. For some of these results: Results with a measured potency or affinity are listed apart. Activity calls are given as the source filed them.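 Rule for the calls, unless noted: active = inhibition above 50%; inactive = the rest.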
# What was measured:
# [1] = human hepatoma cell viability loss – ATP luminescence, cytotoxicity control for P. falciparum antimalarial project, primary screen (AID 2303); settings: HepG2 viability, 24-48 h, at 10 µM, stronger effect = higher value;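 note: 0% = DMSO wells and 100% = digitonin-killed cells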
# [2] = target: Calcium-dependent protein kinase 4 (Plasmodium falciparum (isolate 3D7)) (UniProt Q8IBS5); assay: PfCDPK4 kinase inhibitors, biochemical, TCAMS library (AID 1159588; cut-off not given, nearly all actives have IC50 up to about 0.91 µM); settings: recombinant PfCDPK4, Kinase-Glo ATP depletion luminescence
# [3] = selective SMN2 exon splicing luciferase activators – cell-based, SMN2/SMN1 luciferase reporters (AID 1598; call rule not given here); settings: SMN2 vs SMN1 luciferase splicing reporter cells, at 10 µM; SMN1 luciferase ratio: measured here: SMN1 luciferase reporter average; SMN2 luciferase ratio: measured here: SMN2 luciferase reporter average, stronger effect = higher value; SMN2/SMN1 luciferase ratio: stronger effect = higher value
# [4] = rescue of PC12 cells from polyQ htt toxicity – LDH release (AID 1610); settings: PC12 mutant huntingtin toxicity, final LDH at 4 uM, stronger effect = lower value
# [5] = glutamate excitotoxicity neuroprotectants – cell-based, TUNEL DNA degradation staining, MNGlu (AID 1594; call rule not given here); settings: motor neurons, glutamate-induced death, at 1 µM, stronger effect = higher value
# Chain of Calcium-dependent protein kinase 4 (Plasmodium falciparum (isolate 3D7)) (Q8IBS5 whole entry, looked up): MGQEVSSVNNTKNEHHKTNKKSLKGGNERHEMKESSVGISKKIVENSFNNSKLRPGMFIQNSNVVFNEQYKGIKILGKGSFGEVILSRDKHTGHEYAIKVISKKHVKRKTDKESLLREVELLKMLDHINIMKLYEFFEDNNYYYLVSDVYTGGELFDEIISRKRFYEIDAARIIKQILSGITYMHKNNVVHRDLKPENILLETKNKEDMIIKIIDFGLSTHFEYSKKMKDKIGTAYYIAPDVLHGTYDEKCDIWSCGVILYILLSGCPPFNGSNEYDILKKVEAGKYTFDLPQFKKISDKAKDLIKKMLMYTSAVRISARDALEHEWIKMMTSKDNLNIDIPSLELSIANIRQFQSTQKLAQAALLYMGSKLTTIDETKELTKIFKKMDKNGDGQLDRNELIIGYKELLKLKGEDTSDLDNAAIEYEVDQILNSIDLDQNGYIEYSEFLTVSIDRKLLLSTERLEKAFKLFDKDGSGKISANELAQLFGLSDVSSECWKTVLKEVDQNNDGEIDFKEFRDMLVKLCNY
smiles,measurement,setting,value
CCN(CCO)CCCC(C)Nc1ccnc2cc(Cl)ccc12 (stereo not given),inhibition,[1],3% (inactive)
same,outcome,[2],inactive
NC12CC3CC(CC(C3)C1)C2,SMN1 luciferase ratio,[3],0.84
same,SMN2/SMN1 luciferase ratio,[3],1.22 (active)
same,SMN2 luciferase ratio,[3],1.01
same,inhibition,[1],31% (inactive)
same,outcome,[2],inactive
N=C(N)c1ccc(OCCCCCOc2ccc(C(=N)N)cc2)cc1,outcome,[2],inactive
c1ccc([C@H]2CN3CCSC3=N2)cc1,inhibition,[1],11% (inactive)
same,outcome,[2],inactive
CCCCCN=C(N)N/N=C/c1c[nH]c2ccc(OC)cc12,inhibition,[1],16% (inactive)
same,outcome,[2],inactive
c1ccc(CC2=NCCN2)cc1,inhibition,[1],3% (inactive)
same,outcome,[2],inactive
CCN(CC)CCCC(C)Nc1c2ccc(Cl)cc2nc2ccc(OC)cc12 (stereo not given),outcome,[2],inactive
CCN(CC)CCCC(C)Nc1ccnc2cc(Cl)ccc12 (stereo not given),inhibition,[1],12% (inactive)
same,outcome,[2],inactive
CC[C@H]1CN2CCc3cc(OC)c(OC)cc3[C@@H]2C[C@@H]1C[C@H]1NCCc2cc(OC)c(OC)cc21,inhibition,[1],43% (inactive)
same,outcome,[2],inactive
CC(C)C(=O)Nc1ccc([N+](=O)[O-])c(C(F)(F)F)c1,normalised LDH release,[4],0.739
CO[C@@]1(NC(=O)Cc2cccs2)C(=O)N2C(C(=O)O)=C(COC(N)=O)CS[C@@H]21,SMN1 luciferase ratio,[3],1.2
same,SMN2/SMN1 luciferase ratio,[3],1.24 (active)
same,SMN2 luciferase ratio,[3],1.48
COC1=CC(=O)C[C@@H](C)[C@]12Oc1c(Cl)c(OC)cc(OC)c1C2=O,protection,[5],17% (active)
CCc1nc(N)nc(N)c1-c1ccc(Cl)cc1,inhibition,[1],66% (active) and 71% (active)
